Screening results from PubChem BioAssay.
CHT PAM: CHT positive allosteric modulators, primary screen, cell-based, membrane potential dye, choline EC20. High affinity choline transporter 1 (Homo sapiens), Q9GZV3. CHT-expressing cells; active compounds read high; LV-AA mutant CHT in HEK293 cells. B-score at 10 µM. actives 0.49% (n = 310,000). AID 488977, 2010;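 active means initial fluorescence not abnormally high and integrated response B-score, plate-corrected, over 3 SD above library mean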
Target sequence (Q9GZV3 whole entry, looked up): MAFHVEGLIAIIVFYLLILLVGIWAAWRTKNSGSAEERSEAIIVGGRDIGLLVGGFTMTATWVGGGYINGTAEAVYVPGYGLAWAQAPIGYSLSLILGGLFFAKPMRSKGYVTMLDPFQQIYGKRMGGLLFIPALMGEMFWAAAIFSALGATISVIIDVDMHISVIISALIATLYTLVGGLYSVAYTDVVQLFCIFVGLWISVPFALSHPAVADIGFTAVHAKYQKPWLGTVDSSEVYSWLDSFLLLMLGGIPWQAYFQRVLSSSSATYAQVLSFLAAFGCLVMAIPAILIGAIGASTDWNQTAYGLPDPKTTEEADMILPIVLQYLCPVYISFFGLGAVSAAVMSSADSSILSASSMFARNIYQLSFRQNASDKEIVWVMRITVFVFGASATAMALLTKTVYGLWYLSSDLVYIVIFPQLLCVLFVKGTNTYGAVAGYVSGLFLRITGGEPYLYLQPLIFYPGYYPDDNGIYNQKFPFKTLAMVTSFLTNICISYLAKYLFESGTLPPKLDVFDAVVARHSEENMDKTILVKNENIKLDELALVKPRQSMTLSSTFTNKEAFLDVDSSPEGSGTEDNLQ
CHT inh: inhibitors of human choline transporter CHT. High affinity choline transporter 1 (Homo sapiens), Q9GZV3. CHT-expressing cells, membrane potential dye, choline response; active compounds read low. B-score at 10 µM. actives 0.86% (n = 310,000);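 active means B-score over 3 SD under the library average, and starting fluorescence ratio not unusually high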;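 further: choline stimulus applied at its EC90 after an EC20 pre-addition; B-score computed on integrated fluorescence ratio after choline addition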
Mot1-301 SUMO: yeast Mot1-301 growth rescue at high temperature, primary screen, SUMOylation pathway inhibitor project, S. cerevisiae, ATP luminescence, 38.5C; growth rescue, % at 18.8 µM; AID 2716, 2010; actives 1% (n = 320,000); S. cerevisiae Mot1-301 growth rescue; percent above DMSO median, 100 means doubled;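 active means every valid replicate shows activation above 250% relative to neutral control wells; inactive means the rest, any valid replicate at or below 250%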;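 further: OY570 slx delta 5 strain wells were the positive control but not used for scaling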
A1 inh: caspase 3/7 activation in MEF A1-2A-BIM cells, primary screen, A1 inhibitor project, cell-based, luminescence, HTS; Caspase-Glo 3/7 luminescence, 3 h; percent of clofoctol response, vehicle zero; caspase activation, % (no concentration beside the values); actives 0.066% (n = 330,000);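 active means over half of replicate activation scores above 10%, or exactly half above 10 with the replicate mean above 10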
NALP1 yeast inh: NALP1 inflammasome inhibitors in reconstituted yeast, colorimetric, S. cerevisiae, triplicate retest; S. cerevisiae NALP1/ASC/caspase-1 growth, X-gal OD620, 72 h; inhibition, % at 10 µM; actives 0.61% (n = 280,000); AID 2071, 2009; in the data active means inhibition mostly above about 24%, no sharp cut-off; inactive means mostly below about 32%
NALP3 yeast inh: NALP3 inflammasome inhibitors in reconstituted yeast, primary screen, luminescence, uHTS | actives 0.39% (n = 330,000) | Yeast reconstituted NLRP3/ASC/caspase-1, beta-gal luminescence, 24 h | AID 2825, 2010 | inhibition, % at 10 µM;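 active means inhibition of 50% or more; inactive means inhibition below 50%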;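 further: plate controls were induced DMSO wells for no effect and uninduced yeast grown without galactose for full effect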
CHT activ conf: CHT activators, confirmation, cell-based, membrane potential dye, duplicate. activation, % at 10 µM. actives 91% (n = 2,500). CHT-expressing cells, membrane potential dye fluorescence (FDSS); % of choline EC20–EC90 response window; HEK293 expressing CHT LV-AA mutant; choline added at its EC20. shares compounds with CHT PAM;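 active means primary screen active, with duplicate mean activation above negative control mean plus 3 SD, cut at about 11% in these data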
HEK293 MP dye: membrane potential response in parental HEK293 cells, counter-screen for CHT activator project, cell-based, membrane potential dye | shares compounds with CHT PAM | membrane potential dye fluorescence (FDSS); measured after EC20 choline addition | ratio readout change at 10 µM, hits read low | actives 62% (n = 2,500);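 active means duplicate-averaged ratio beyond 3 SD from buffer wells, up or down, though filed actives are nearly all decreases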
* = called active by the depositor; i = inactive; nt = no result given. Most compounds without a hit are left out; they make up all but 3% or so of the library.

SMILES | CHT PAM | CHT inh | Mot1-301 SUMO | A1 inh | NALP1 yeast inh | NALP3 yeast inh | CHT activ conf | HEK293 MP dye
O=[N+]([O-])c1ccc(NCCCNS(=O)(=O)c2ccccc2)c(Cl)c1 | i | i | -11 | 1 | 22 | 4 | nt | nt
Cc1cc(C(=O)OCC(=O)c2ccc3c(c2)OCCO3)c(C)o1 | i | i | -11 | 0 | -4 | 27 | nt | nt
Cc1ccc2nc(C)cc(NCCO)c2c1 | 8.7* | i | 4 | 2 | 11 | 10 | 53* | -67*
O=[N+]([O-])c1ccc(Cl)c(-c2ccc(/C=N/n3cnnc3)o2)c1 | i | i | -1 | 1 | 5 | 16 | 39* | -51*
COc1ccc(C(=O)c2ccc(Cl)cc2)cc1 | i | i | 9 | 0 | 20 | 41 | nt | nt
CC1CCCCN1CCNC(=O)c1cc2c(=O)n(C)c3ccccc3c2n1C (configuration not stated) | i | i | -1 | 0 | -4 | 17 | 30* | -21*
O=c1c2ccccc2n(CC(O)CN2CCCCC2)c2ccccc12 (configuration not stated) | 6.3* | i | -8 | 0 | -2 | 8 | 44* | -39*
O=C(C[n+]1cn(C(F)F)c2ccccc21)c1ccc(Br)cc1 | i | i | -13 | 0 | -26 | -11 | nt | nt
C[n+]1ccccc1/C=C/c1ccccc1Cl | i | i | 7 | 2 | 2 | 10 | nt | nt
COc1ccccc1CN1CCN(C(=O)c2cccc3ccccc23)CC1 | i | i | -5 | 1 | nt | 16 | nt | nt
COc1ccc(N)c2c1C(=O)c1ccccc1C2=O | 7.4* | i | -18 | -1 | 23 | nt | 48* | -54*
N#C/C(=N\Nc1ccc(F)cc1)C(=N)N1CCCCCC1 | i | i | 56 | -5 | 9 | 3 | nt | nt
C=CCn1c[n+](CC(=O)c2ccc(Br)s2)c2ccccc21 | i | i | 171 | 1 | 5 | 3 | 45* | -27*
O=C(O)C1CCC(CNS(=O)(=O)c2ccccc2)CC1 (configuration not stated) | i | i | 10 | -1 | 10 | 3 | nt | nt
COc1cccc2c3c(c(C)nc12)CC(C)O3 (configuration not stated) | 9.9* | i | -9 | -1 | 20 | 7 | 53* | -70*
CCN1CCN(c2nc3c(c(=O)[nH]c(=O)n3C)n2CCSc2nc3ccccc3s2)CC1 | 13* | i | -11 | 1 | 17 | 16 | 40* | -45*
COc1ccc(N2CC(C(=O)Nc3nc4ccc(S(C)(=O)=O)cc4s3)CC2=O)cc1 (configuration not stated) | i | i | -3 | 0 | 2 | 5 | nt | nt
COc1c(N2CCNC(C)C2)c(F)cc2c(=O)c(C(=O)O)cn(C3CC3)c12 (configuration not stated) | 6.7* | i | -24 | 0 | nt | 25 | 36* | -45*
O=C(N/N=C/C=C/c1cccc([N+](=O)[O-])c1)c1ccncc1 | 7.9* | i | 5 | 0 | nt | 13 | 13* | i
CS(=O)(=O)N1CCC(C(=O)Nc2cc(Cl)c(Cl)cc2Cl)CC1 | i | i | -1 | 1 | 34 | 0 | nt | nt
CSc1ccccc1NC(=O)CN(C)C(=O)C1CCN(C(=O)Nc2ccccc2)CC1 | i | i | -23 | 0 | nt | 12 | nt | nt
COc1ccc(C(=O)c2coc3ccc(O)c(CN4CCOCC4)c23)cc1 | i | i | 129 | 0 | 6 | 29 | 18* | i
CCN1CCN(CCNC(=O)c2ccc(/C=C3/Sc4ccccc4N(Cc4cccc(Cl)c4)C3=O)cc2)CC1 | i | i | -13 | 0 | -1 | 20 | 17* | -28*
O=C(CCNC(=O)c1ccc([N+](=O)[O-])cc1)Oc1ccc(F)c(F)c1 | nt | nt | -1 | 1 | nt | 4 | nt | nt
CC(C)(C)[C@H]1COC(=O)[C@@H](Cc2ccc(F)cc2)CC/C=C/C[C@@H](CC(=O)N[C@H](CO)Cc2ccccc2)C(=O)N1 | nt | nt | -7 | 0 | nt | 7 | nt | nt
SMILES | CHT PAM | CHT inh | Mot1-301 SUMO | A1 inh | NALP1 yeast inh | NALP3 yeast inh | CHT activ conf | HEK293 MP dye
CCOCc1c(C(=O)NCC(c2ccco2)N2CCCC2)oc2ccccc12 (configuration not stated) | nt | nt | 9 | 0 | nt | 1 | nt | nt
CC(C)CC(C(=O)N1CCc2ccccc2C1)N1C(=O)c2ccccc2C1=O (configuration not stated) | i | i | 55 | 2 | 9 | 3 | 39* | i
Cc1cccn2c(=O)c3cc(C(=O)NC4CCCC4)c(=N)n(CCc4ccccc4)c3nc12 | i | i | 3 | -1 | 30 | 11 | 10 | -29*
CC(=O)c1ccc(NC(=O)Nc2cccnc2)cc1 | i | i | -8 | 0 | 1 | 7 | nt | nt
C[C@@H]1CC=C[C@H]2[C@H]1C(=O)N(Cc1ccccc1)[C@H]2c1cccc([N+](=O)[O-])c1 | 6.3* | i | -19 | 0 | 15 | 12 | 26* | i
COc1ccccc1N(Cc1ccccc1)S(=O)(=O)c1cccc(C(=O)Nc2ccc(C)cn2)c1 | i | i | 12 | 0 | nt | 2 | nt | nt
Cc1ccc(-c2cc3cccc[n+]3cc2-c2ccc(C)cc2)cc1 | 8.2* | i | 159 | -1 | 4 | 2 | 63* | -39*
COc1ccccc1/C=C1\SC(=S)N(CC(=O)NC2CCS(=O)(=O)C2)C1=O (configuration not stated) | i | i | -7 | 1 | 11 | 22 | nt | nt
COc1ccc(NCc2nc3ccccc3n2CCOc2ccccc2)cc1 | 6.4* | i | 48 | 0 | 33 | 28 | 24* | i
c1ccc(N2CCN(c3nc4cc5c(cc4s3)OCO5)CC2)cc1 | i | i | 0 | -3 | 37 | 21 | nt | nt
COc1cc(F)c(S(=O)(=O)N2CCOc3ccccc32)cc1OC | i | i | 364 | 0 | 14 | 0 | nt | nt
CCn1c(CN2CCOCC2)nnc1SCC(=O)Nc1ccc(C(C)=O)cc1 | i | i | -9 | -1 | -3 | 2 | nt | nt
COc1ccc2[nH]c(=O)c(CN(C(=O)c3cccnc3)c3ccccc3)cc2c1 | i | i | -5 | 1 | 14 | 12 | nt | nt
COc1ccc(-c2c(C(C)=O)c(C)nc3sc4c(=N)n(N)cnc4c23)cc1 | 6.7* | i | -4 | 0 | 4 | 3 | 41* | -38*
Cc1ccccc1S(=O)(=O)Oc1cccc2c(O)cccc12 | i | i | -33 | 1 | 24 | 11 | nt | nt
